Test results from the supplement of paper PMC7380943.
Structures can show the parent of a compound that is named as a salt. ± gives the standard deviation of the averaged measurements.

test system: CLZ3 (HCA2 human fibroblast dual HR-NHEJ reporter); experiment: NHEJ repair efficiency (GFP+ cells) relative to control (log10 fold); higher = more non-homologous end joining; details: 5 µM; doxycycline 0.5 ug/mL
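Note: compound given one day ahead of doxycycline, which switches on I-SceI endonuclease to cut the chromosomally integrated reporter and create DSBs.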

| SMILES | NHEJ repair efficiency (log10) |
| --- | --- |
| C[C@@H]1CC[C@]2(C(=O)O[C@@H]3O[C@H](CO)[C@@H](O)[C@H](O)[C@H]3O)CC[C@]3(C)C(=CC[C@@H]4[C@@]5(C)CC[C@H](O)[C@@](C)(CO)[C@@H]5CC[C@]43C)[C@@H]2[C@]1(C)O [Pedunculoside] | 0.0473 |
| O=C1OC2(c3ccccc3Oc3ccccc32)c2ccccc21 [Fluoran] | 0.0054 |
| CC(C)(C)NCC(O)c1ccc(O)c(CO)c1 (centres undefined) [Salbutamol Sulfate] | -0.0861 |
| COc1cc([C@@H]2[C@H]3CO[C@@]4(O)C(=O)[C@@H]2C=C([C@H]2Oc5cc(O)cc(O)c5C(=O)[C@@H]2O)[C@@H]34)ccc1O [Silydianin] | -0.0155 ± 0.092 |
| COc1c2ccoc2cc2oc(=O)ccc12 [Bergapten] | -0.153 |
| CCCCC/C=C\C/C=C\CCCCCCCC(=O)O [Linoleic Acid] | 0.0448 |
| C=C1CCC[C@]2(C)C[C@]3(O)OC(=O)C(C)=C3C[C@@H]12 [Atractylenolide Ⅲ] | 0.0709 |
| O=C(O)C(O)Cc1ccc(O)c(O)c1 (centres undefined) [Sodium Danshensu] | -0.0204 |
| CC1(C)CC[C@]2(C(=O)O)[C@H](O)C[C@]3(C)C(=CC[C@@H]4[C@@]5(C)CC[C@H](O)C(C)(C)[C@@H]5CC[C@]43C)[C@H]2C1 [Echinocystic acid] | -0.117 |
| C=CCc1ccc(O)c(-c2cc(CC=C)ccc2O)c1 [Magnolol] | 0.0133 |
| CC1(C)CCC2(C(=O)OC3OC(CO)C(O)C(O)C3O)CCC3(C)C(=CCC4C5(C)CCC(OC6OC(C(=O)O)C(OC7OCC(O)C(OC8OC(CO)C(O)C(O)C8O)C7O)C(O)C6O)C(C)(C)C5CCC43C)C2C1 (centres undefined) [Oleanoside A] | -0.111 |
| CC[C@H](CC[C@@H](C)[C@H]1CC[C@H]2[C@@H]3CC=C4C[C@@H](O)CC[C@]4(C)[C@H]3CC[C@]12C)C(C)C [β-Sitosterol] | 0.038 |
| Nc1ncnc2c1ncn2[C@@H]1O[C@H](CO)C[C@H]1O [Cordycepin] | 0.007 |
| O=c1ccc2ccc(O)c(O)c2o1 [Daphnetin] | 0.0636 |
| CC(C)=CCC[C@](C)(O[C@@H]1O[C@H](CO[C@@H]2OC[C@H](O)[C@H](O)[C@H]2O)[C@@H](O)[C@H](O)[C@H]1O)[C@H]1CC[C@]2(C)[C@@H]1[C@H](O)C[C@@H]1[C@@]3(C)CC[C@H](O[C@@H]4O[C@H](CO)[C@@H](O)[C@H](O)[C@H]4O[C@@H]4O[C@H](CO)[C@@H](O)[C@H](O)[C@H]4O)C(C)(C)[C@@H]3CC[C@]12C [Ginsenoside Rb2] | 0.0156 |
| COc1cc2c(c(OC)c1OC)-c1c(cc(OC)c(OC)c1OC)C[C@H](C)[C@H](C)C2 [Schisandrin A] | -0.121 |
| COc1cc2oc(=O)ccc2c(OC)c1C[C@@H](O)C(C)(C)O [Toddalolactone] | 0.0484 |
| Cc1cc(=O)c2c(O)c3c(cc2o1)OC(C)(C)[C@@H](O[C@@H]1O[C@H](CO)[C@@H](O)[C@H](O)[C@H]1O)C3 [Sec-O-Glucosylhamaudol] | -0.132 |
| C[C@@]12C[C@@]3(O)O[C@@H](O1)[C@]1(COC(=O)c4ccccc4)[C@H]3C[C@@]12O[C@@H]1O[C@H](CO)[C@@H](O)[C@H](O)[C@H]1O [Paeoniflorin] | 0.122 |
| C=C(C)C(=O)Cc1c(OC)ccc2ccc(=O)oc12 [Murrayone] | 0.0921 |

| SMILES | NHEJ repair efficiency (log10) |
| --- | --- |
| COC(=O)c1c2c(c3ccccc3c1O)OC(C)(C)C=C2 [Rubimaillin] | 0.0202 |
| C[C@@H]1O[C@@H](Oc2c(-c3ccc(O)c(O)c3)oc3cc(O)cc(O)c3c2=O)[C@H](O)[C@H](O)[C@H]1O [Quercitrin] | -0.0507 |
| CO[C@H]1O[C@@H]2O[C@@]3(C)CC[C@H]4[C@H](C)CC[C@@H]([C@H]1C)[C@@]24OO3 [Artemether] | 0.125 |
| CC(C)(O)CC[C@@H](O)C(C)(O)[C@H]1CC[C@@]2(O)C3=CC(=O)[C@@H]4C[C@@H](O)[C@@H](O)C[C@]4(C)[C@H]3CC[C@]12C (stereo partly drawn) [Β-Hydroxyecdysone] | -0.034 |
| COc1c(O)cc2oc(-c3ccccc3)cc(=O)c2c1O [Oroxylin-A] | -0.22 |
| C[C@@H]1O[C@@H](O[C@H]2[C@H](Oc3cc(O)c4c(c3)O[C@H](c3ccc(O)cc3)CC4=O)O[C@H](CO)[C@@H](O)[C@@H]2O)[C@H](O)[C@H](O)[C@H]1O [Naringin] | -0.127 |
| O=Cc1ccc(CO)o1 [5-Hydroxymethyl-2-furaldehyde (5-HMF)] | -0.174 |
| C[C@@H]1O[C@@H](O[C@@H]2[C@@H](O)[C@H](OCCc3ccc(O)c(O)c3)O[C@H](COC(=O)/C=C/c3ccc(O)c(O)c3)[C@H]2O)[C@H](O)[C@H](O)[C@H]1O [Isoacteoside] | -0.112 |
| COc1cc2ccc(=O)oc2c(O[C@@H]2O[C@H](CO)[C@@H](O)[C@H](O)[C@H]2O)c1O [Fraxin;Fraxoside; Paviin] | 0.0655 |
| C=C1C(=O)O[C@@H]2/C=C(\C)CC/C=C(\C)CC[C@@H]12 [Costunolide] | -0.04 |
| C[C@@H]1O[C@@H](OC[C@H]2O[C@@H](Oc3cc(O)c4c(c3)O[C@H](c3ccc(O)c(O)c3)CC4=O)[C@H](O)[C@@H](O)[C@@H]2O)[C@H](O)[C@H](O)[C@H]1O [Eriocitrin] | 0.00276 |
| C=C(C)[C@@H]1CC[C@]2(C)CC[C@]3(C)[C@H](CC[C@@H]4[C@@]5(C)CC[C@H](O)C(C)(C)[C@@H]5CC[C@]43C)[C@@H]12 [Lupeol] | 0.0011 |
| OCc1ccccc1O[C@@H]1O[C@H](CO)[C@@H](O)[C@H](O)[C@H]1O [Salicoside] | -0.0463 |
| O=C(O)c1cc(O)c2c(c1)[C@H]([C@H]1c3cc(C(=O)O)cc(O)c3C(=O)c3c(O[C@@H]4O[C@H](CO)[C@@H](O)[C@H](O)[C@H]4O)cccc31)c1cccc(O[C@@H]3O[C@H](CO)[C@@H](O)[C@H](O)[C@H]3O)c1C2=O [Sennoside A] | 0.0438 |
| COc1ccc([C@@H]2CC(=O)c3c(O)cc(O[C@@H]4O[C@H](CO)[C@@H](O)[C@H](O)[C@H]4O[C@@H]4O[C@@H](C)[C@H](O)[C@@H](O)[C@H]4O)cc3O2)cc1O [Neohesperidin] | -0.0783 |
| COc1ccc(-c2oc3cc(O)cc(O)c3c(=O)c2O)cc1 [Kaempferide] | -0.0948 |
| C[C@H]1[C@H](OC(=O)CCC(=O)O)O[C@@H]2O[C@@]3(C)CC[C@H]4[C@H](C)CC[C@@H]1[C@@]24OO3 [Artesunate] | -0.0268 |
| COc1ccc(-c2oc3c(CC=C(C)C)c(O[C@@H]4O[C@H](CO)[C@@H](O)[C@H](O)[C@H]4O)cc(O)c3c(=O)c2O[C@@H]2O[C@@H](C)[C@H](O)[C@@H](O)[C@H]2O[C@@H]2OC[C@@H](O)[C@H](O)[C@H]2O)cc1 [Epimedin B] | -0.0634 |
| O=C1Nc2ccccc2/C1=C1/Nc2ccccc2C1=O [Indirubin] | -0.0691 |
